# Results filed as inconclusive are left out. Calls of active or inactive are those of the source. Calls follow the shape of the dose curve; as a rule, active = well fitted activation curve with a large enough effect; inconclusive = small, poorly fitted or top-dose-only effect; inactive = no such curve, though single readings can be large or run the other way.
# Experiment: Activators of T cell receptors: Hit Validation; as to activation: 0% is about no effect
# Conditions: primary human leukocytes, cytokine release by HTRF, 48 h
# From the text: Normally activation of naive T cells requires two signals. 1. A signal through the T cell receptor (TCR) which provides antigen specificity to the response. 2. Signals through co-stimulatory molecules, which are necessary for proliferation, survival and cytokine production. In the absence of co-stimulatory signals T cells are not effectively activated, and may even be rendered anergic or unresponsive to subsequent signaling. This lack of costimulation has been shown in multiple model systems to be a major factor in the limited strength and effectiveness of anti-tumor T cell responses. The goal of this project is to identify small molecule compounds that will stimulate T cell activation in the presence of TCR signaling but in the absence of co-stimulatory signals, thereby allowing activation of naive T cells in the absence of co-stimulation. Identification of such compounds would have clear experimental and clinical applications in instances where desirable antigen-specific immune responses are not generated due to a lack of co-stimulation, for example in the generation of anti-tumor responses.
# In collaboration between the National Cancer Institute and NIH Chemical Genomics Center, a high-throughput amenable screen was developed to discover small molecules that co-stimulate and activate human T cell receptors. The screen will be carried out using a novel homogeneous time resolved fluorescence energy transfer (HTRF) assay to measure production of the cytokine IL-2 by activated T cells and will be tested against the NIH Molecular Libraries Small Molecule Repository (MLSMR). This is the same assay tested against the hits identified in the primary screen.
# NIH Chemical Genomics Center [NCGC]
# NIH Molecular Libraries Probe Centers Network [MLPCN]
# Assay Submitter (PI): Richard Hodes, National Cancer Institute, NIH
# Primary human leukocytes are incubated with a-CD3 beads and compounds for 48 hr. The amount of secreted IL-2 is then assayed with a HTRF IL-2 kit. The presence of IL-2 cytokine captures the detection reagents and brings the a-IL-2-K and a-IL-2-d2 into close proximity. Upon excitation with 320nm light, the europium cryptate is capable of transferring energy to acceptor molecules within close proximity, resulting in acceptor molecule emission at 665nm.
# Potency is read from the fitted curve at half-maximal effect.
row,Compound,Potency
1,C=C(C)[C@@]12OC3(c4ccccc4)O[C@@H]1C1[C@@H]4O[C@]4(CO)[C@@H](O)[C@]4(O)C(=O)C(C)=C[C@H]4[C@@]1(O3)[C@H](C)[C@H]2OC(=O)/C=C/C=C/c1ccccc1 (stereo not given in full),0.002 µM (active)
2,CN(C)c1ccc(/C=C/c2cc[n+](C)c3ccccc23)cc1,7.91 µM (active)

# Same assay, conditions: primary human leukocytes, cytokine release by HTRF, 48 h; TCR-stimulated with anti-CD3 beads
row,Compound,Potency
1,CN(C)c1ccc(/C=C/c2cc[n+](C)c3ccccc23)cc1,6.28 µM (active)

# Same assay, conditions: primary human leukocytes, cytokine release by HTRF, 48 h; at 46.1 µM (top of the series)
row,Compound,activation
1,COc1ccc(N/N=C/c2c(O)n(-c3ccc(C)c(C)c3)c(=O)[nH]c2=O)cc1,11.6% (inactive)
2,C#C[C@]1(O)CC[C@H]2[C@@H]3CCC4=CC(=O)CC[C@]4(C)[C@H]3CC[C@@]21C,-6.05% (inactive)
3,CCC(C)n1c(O)c(C=NC(C)c2ccccc2)c(=O)[nH]c1=S (stereo not given),6.34% (inactive)
4,COc1ccc(/C=C/C(=O)c2c(O)n(CCC3=CCCCC3)c(=O)[nH]c2=O)cc1,2.49% (inactive)

# Same assay, conditions: primary human leukocytes, cytokine release by HTRF, 48 h; at 46.1 µM (top of the series); TCR-stimulated with anti-CD3 beads
row,Compound,activation
1,Cc1ccc(OC(F)F)c(N2C(=O)C3C4CCC(O4)C3C2=O)c1 (stereo not given),-0.91% (inactive)
2,CC(C)[C@]12CC(=O)[C@H](C)[C@H]1C2,-2.87% (inactive)
3,Nc1cc(Cl)cc(Cl)c1,-3.76% (inactive)

# — PubChem BioAssay AID624298 (National Center for Advancing Translational Sciences (NCATS), 2012)
